In PubChem BioAssay (NCATS):
Inconclusive results are not listed. A number with no mark means an inactive call. Active and inactive are the calls of the source. Calls follow the shape of the dose curve; as a rule, active = well fitted cell-killing curve with a large enough effect; inconclusive = small, poorly fitted or top-dose-only effect, or effect the other way; inactive = no such curve, though single readings can be large or run the other way.

What was measured:
[1] = Quantitative High-Throughput drug screen in 47 multiple myeloma cell lines against the NCATS MIPE library collection: OCIMY7_PLB cell viability assay (AID 1918987); settings: OCI-MY7 myeloma viability, CellTiter-Glo ATP, 48 h; viability (% of DMSO): at 45.8 µM (top of the series); also: nearly all actives have a fitted effect of over 65% in size
Method in brief: (§1)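 Inhibition of viability over 48 h was scored by ATP content (CellTiter-Glo) in 500-cell wells. Zero and full viability were defined by media-only and DMSO-only wells.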

[2] = Quantitative High-Throughput drug screen in 47 multiple myeloma cell lines against the NCATS MIPE library collection: OCIMY5_PLB cell viability assay (AID 1918988); also: nearly all actives have a fitted effect of over 65% in size
Method in brief: as §1

[3] = Quantitative High-Throughput drug screen in 47 multiple myeloma cell lines against the NCATS MIPE library collection: OPM1_PLB cell viability assay (AID 1918989); also: nearly all actives have a fitted effect of over 40% in size
Method in brief: as §1

[4] = Quantitative High-Throughput drug screen in 47 multiple myeloma cell lines against the NCATS MIPE library collection: U266_ATCC cell viability assay (AID 1919864); also: nearly all actives have a fitted effect of over 35% in size;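 as to viability (% of DMSO control): 0% = media-only wells without cells and 100% = DMSO-only wells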
Method in brief: as §1

[5] = Quantitative High-Throughput drug screen in 47 multiple myeloma cell lines against the NCATS MIPE library collection: XG6_PLB cell viability assay (AID 1919865); also: nearly all actives have a fitted effect of over 40% in size
Method in brief: as §1

[6] = Quantitative High-Throughput drug screen in 47 multiple myeloma cell lines against the NCATS MIPE library collection: XG1_PLB cell viability assay (AID 1919866); also: nearly all actives have a fitted effect of over 35% in size
Method in brief: as §1

[7] = Quantitative High-Throughput drug screen in 47 multiple myeloma cell lines against the NCATS MIPE library collection: VP6_DJ cell viability assay (AID 1919867); also: nearly all actives have a fitted effect of over 40% in size
Method in brief: as §1

[8] = Quantitative High-Throughput drug screen in 47 multiple myeloma cell lines against the NCATS MIPE library collection: UTMC2_PLB cell viability assay (AID 1919868); settings: CellTiter-Glo ATP luminescence, 48 h; viability (% of DMSO control): at 45.8 µM (top of the series); also: nearly all actives have a fitted effect of over 55% in size
Method in brief: as §1

[9] = Quantitative High-Throughput drug screen in 47 multiple myeloma cell lines against the NCATS MIPE library collection: PE2_PLB cell viability assay (AID 1919869); also: nearly all actives have a fitted effect of over 35% in size
Method in brief: as §1

[10] = Quantitative High-Throughput drug screen in 47 multiple myeloma cell lines against the NCATS MIPE library collection: SKMM1_PLB cell viability assay (AID 1919863); settings: SKMM1 myeloma viability, CellTiter-Glo ATP, 48 h; viability: active compounds read low; also: nearly all actives have a fitted effect of over 35% in size
Method in brief: as §1
Potency is read from the fitted curve at half-maximal effect.

CCN(CC)Cc1ccc2cc(COC(=O)Nc3ccc(C(=O)NO)cc3)ccc2c1
Potency [1]: 0.372 µM (active)
Potency [2]: 0.372 µM (active)
Potency [3]: 0.264 µM (active)
Potency [4]: 0.662 µM (active)
Potency [5]: 1.66 µM (active)
Potency [6]: 0.833 µM (active)
Potency [7]: 0.132 µM (active)
Potency [8]: 0.148 µM (active)
Potency [9]: 0.935 µM (active)

CC(C=CC1=C(C)CCCC1(C)C)=CC=CC(C)=CC(=O)Nc1ccc(O)cc1
Potency [1]: 4.29 µM (active)
Potency [2]: 9.59 µM (active)
Potency [3]: 3.4 µM (active)
Potency [10]: 19.1 µM (active)
Potency [5]: 13.6 µM (active)
Potency [6]: 15.2 µM (active)
Potency [7]: 12.1 µM (active)
Potency [8]: 15.2 µM (active)
Potency [9]: 12.1 µM (active)

CCOc1cc2c(c(F)c1OCC)C(=N)N(CC(=O)c1cc(N3CCOCC3)c(OC)c(C(C)(C)C)c1)C2
Potency [1]: 7.43 µM (active)
Potency [2]: 16.6 µM (active)
Potency [3]: 14.8 µM (active)
Potency [10]: 20.9 µM (active)
Potency [5]: 9.35 µM (active)
Potency [6]: 8.33 µM (active)
Potency [7]: 9.35 µM (active)
Potency [8]: 7.43 µM (active)
Potency [9]: 20.9 µM (active)

O=C(O)c1ccc(Nc2ncc3c(n2)-c2ccc(Cl)cc2C(c2c(F)cccc2F)=NC3)cc1
Potency [1]: 0.209 µM (active)
Potency [2]: 0.332 µM (active)
Potency [3]: 5.9 µM (active)
Potency [4]: 20.9 µM (active)
Potency [5]: 0.662 µM (active)
Potency [6]: 0.418 µM (active)
Potency [7]: 5.9 µM (active)
Potency [8]: 1.66 µM (active)

CCCNC(=O)[C@H]1O[C@H]1C(=O)N[C@H](C(=O)N1CCC[C@@H]1C(=O)OC)C(C)CC (stereo not given in full)
Potency [1]: 3.32 µM (active)
Potency [2]: 2.64 µM (active)
Potency [3]: 18.7 µM (active)
Potency [10]: 20.9 µM (active)
Potency [4]: 10.5 µM (active)
Potency [5]: 8.33 µM (active)
Potency [6]: 14.8 µM (active)
Potency [7]: 16.6 µM (active)
Potency [9]: 4.18 µM (active)

Oc1cc2c(cc1O)C1c3ccc(O)c(O)c3OCC1(O)C2 (stereo not given)
Potency [1]: inactive
Potency [2]: inactive
Potency [3]: inactive
viability [10]: 120%
Potency [4]: inactive
Potency [5]: inactive
Potency [6]: inactive
Potency [9]: 20.9 µM (active)

CC(C)n1cnc2c(NCCc3ccc(O)cc3)nc(-c3csc4ccccc34)nc21
Potency [1]: 7.43 µM (active)
Potency [2]: 1.66 µM (active)
Potency [3]: 23.5 µM (active)
Potency [10]: 20.9 µM (active)
Potency [5]: 3.72 µM (active)
Potency [6]: 3.72 µM (active)
Potency [7]: 8.33 µM (active)
Potency [8]: 10.5 µM (active)

O=C1NC(=O)[C@@H](c2cn3c4c(cccc24)CCC3)[C@H]1c1c[nH]c2ccccc12
Potency [1]: 0.0372 µM (active)
Potency [2]: 0.132 µM (active)
Potency [3]: 2.09 µM (active)
Potency [10]: 0.132 µM (active)
Potency [6]: 0.0332 µM (active)
Potency [7]: 0.526 µM (active)
Potency [8]: 0.332 µM (active)
Potency [9]: 1.87 µM (active)

CCC(C(=O)O)C1CCC(C)C(C(C)C(O)C(C)C(=O)C(CC)C2OC3(C=CC(O)[C@@]4(CC[C@](C)(C5CC[C@@](O)(CC)C(C)O5)O4)O3)C(C)CC2C)O1 (stereo not given in full)
Potency [1]: 2.96 µM (active)
Potency [2]: 0.372 µM (active)
Potency [3]: 1.32 µM (active)
Potency [10]: 2.64 µM (active)
Potency [5]: 3.32 µM (active)
Potency [6]: 5.9 µM (active)
Potency [7]: 2.09 µM (active)
Potency [8]: 1.32 µM (active)
Potency [9]: 2.64 µM (active)

Nc1ncn([C@@H]2O[C@H](CO)[C@@H](O)[C@@H]2O)c(=O)n1
Potency [1]: 3.72 µM (active)
Potency [2]: 9.35 µM (active)
Potency [3]: 11.8 µM (active)
Potency [10]: 13.2 µM (active)
Potency [5]: 9.35 µM (active)
Potency [6]: 2.96 µM (active)
Potency [7]: 11.8 µM (active)
Potency [8]: 8.33 µM (active)
Potency [9]: 18.7 µM (active)

N#Cc1c(C2CCNCC2)cc(-c2c(O)cccc2OCC2CC2)nc1N
Potency [1]: 2.35 µM (active)
Potency [2]: 14.8 µM (active)
Potency [3]: 20.9 µM (active)
Potency [10]: 18.7 µM (active)
Potency [4]: 13.2 µM (active)
Potency [5]: 1.05 µM (active)
Potency [6]: 4.18 µM (active)
Potency [7]: 18.7 µM (active)
Potency [9]: 18.7 µM (active)

Cn1cc(-c2cnn3c(N)c(Br)c([C@H]4CCCNC4)nc23)cn1
Potency [1]: 1.18 µM (active)
Potency [2]: 0.332 µM (active)
Potency [3]: 0.833 µM (active)
Potency [4]: 7.43 µM (active)
Potency [5]: 0.264 µM (active)
Potency [6]: 0.526 µM (active)
Potency [7]: 0.662 µM (active)
Potency [8]: 0.662 µM (active)
Potency [9]: 1.05 µM (active)

Nc1nc(=O)n([C@H]2C[C@H](O)[C@@H](CO)O2)cc1F
Potency [1]: 0.526 µM (active)
Potency [2]: inactive
Potency [3]: 0.0469 µM (active)
viability [10]: 129%
Potency [6]: 0.0118 µM (active)
Potency [9]: inactive

CC[C@]12C=CCN3CC[C@@]4(c5cc([C@@]6(C(=O)OC)C[C@H]7C[C@@H](C(C)(F)F)CN(Cc8c6[nH]c6ccccc86)C7)c(OC)cc5N(C)[C@H]4[C@@](O)(C(=O)OC)[C@H]1OC(C)=O)[C@@H]32
Potency [1]: 0.001 µM (active)
Potency [2]: 0.0019 µM (active)
Potency [3]: 0.0166 µM (active)
Potency [10]: 0.0093 µM (active)
Potency [4]: 1.66 µM (active)
Potency [8]: 0.001 µM (active)

COc1ccc(Nc2cc(-c3cnc(N)nc3)nc(N3CCOCC3)n2)cn1
Potency [1]: 1.05 µM (active)
Potency [2]: 11.8 µM (active)
Potency [3]: 3.72 µM (active)
Potency [10]: 0.235 µM (active)
Potency [4]: 11.8 µM (active)
Potency [5]: 3.72 µM (active)
Potency [6]: 2.35 µM (active)
Potency [7]: 5.26 µM (active)
Potency [9]: 3.32 µM (active)
